# Experimental data as given in the supplement of paper PMC6555819.
# System: VDR:RXRa (NR concentration 270 nM, RXRa partner concentration 90 nM)
# Test: PBM binding z-score (relative to random genomic background probes); higher = stronger binding; sequences stand for … in GC…GCGATTGACAGCGTAGAATGAAGG
# Experimental: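 Protein-binding microarray (Agilent 4x180K custom design, double-stranded 60-nt probes: 5' GC cap, 34-nt variable region, 24-nt constant primer region; full probe sequence given). Purified or IVT nuclear receptor:RXRα heterodimers (3:1 NR:RXRα, mostly 270:90 nM) or homodimers were incubated for 1 h in PBS with 2% milk and no ligand, then detected with Alexa488 antibodies. Fluorescence from o1-orientation probes (~5 replicates averaged) was converted to z-scores against 500 random hg19 background probes. Variable regions are seed direct-repeat (DR0–DR5) sites, all their single-nucleotide variants and half-site ablations.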
row,Sequence,PBM binding z-score
1,AGAATGAGGATACCAAAGATCAGGGAAACGCTTG,-0.361
2,TCTTGTAGATCATGCAGGTTAAGAAAGCCTGAGT,0.976
3,TCATATAGGTAAATGGTGAAAGTCGGTGTGGTAA,0.561
4,CCTCGGAGGACAGAAGGTCATAGCTGTCCGCTTT,2.69
5,CCTGCTAGGTCAATGGTCAGGTAAAGCAGCTCGC,0.722
6,TCATCTAGGTAATACAGGTGAAAGTCGGCATCTA,0.916
7,ATCTCAAGGTAAAGATAGTTCAGTGAATGCAAAT,1.37
8,TCTTGTAGATCAATAGACGTTAAGAAAGTGCGCT,0.326
9,TCTATTAGTTGATTGGGGCAACCGAAACAGCGGA,0.952
10,CCTACTGGGCCATTCAGAGCTCATTGATCATATG,-0.707
11,AGAACGAGGGCAATGGGTTGATAGCACGGGTGGC,5.47
12,ACAGACAGGTGAGTGCAGGTAACTCAGCTGGACG,-0.127
13,ACAGACAGGTGATGACGGTAACTCAGGCTATCAT,-0.308
14,TAGTCTAGGTCATTGGGCCAGTATAGTACGCATC,2.5
15,GCTGCTAGGTCAGGTTGGTCAGCCAACGGGTACG,0.447
16,CGGCAAAGTTCAAGGTAACGTAACAGAAAGCAGC,3.52
17,TAGCCTAGGTCATTCAGGGGCCAGTGTAGAAAGC,3.33
18,TCGAGTAGGTTAGGCGCATTCAGAATGGCGTCGA,-0.563
19,GCTAGTTGGTCAGTAAAAGGTCACACTCCGGTCG,3.76
20,CTACCAAGTTGAACAAGGTCGTTGATTACTATTC,5.18

row,Sequence,PBM binding z-score
1,ATCTCTAGGTACAAGTTCAGTGAATCCCGAGGAT,1.96
2,CCTCGGAGGACAGAAGGTCAGAGATGTCCGCTTT,1.28
3,CCGACTGGGGCAGAAAGGTGACCATACCATCCGG,-0.31
4,TCGAGTAGGCTACCAATGGGGCATTCAGCTTTCT,-0.442
5,CGTCCAAGGTCTGAGAGGTCAGTGAATGCCGAGT,3.29
6,GGAACGAGGGCATTCGGGTTGATAGCATGGCGAT,4.61
7,GGAACGAGGGCAAAGTTGATGGCATCTGTCGACG,1.51
8,CCAGACAGGTGAAAGGTAACTCATTCTGGTACGC,0.817
9,ATCTCTAGGTAAAGATAGTTCATTGAATGCAAAT,2.07
10,TCATATAGGTAAAGAGGTGAAAGTCCGTAAGTTA,1.45
11,GCTTGTAGAACAAGGTTAAGAAAGACTAAGCTAA,0.106
12,ACTAGCAGGCCAAGTTTGGGTCACTAAAACAAAG,0.553
13,TCATATAGGTAAAAGGTGAAAGTTGGTGTGGTAA,1.88
14,GCATACAGGTAATACAAGGTGAAAGTCCGATTGT,0.492
15,TCTGCTAGGTCAGTTGGTCAACTAACGAGCTGCC,0.33
16,ACTATTGGTTGACTTAGGGCAACCGATACGACGC,0.175
17,TCTTGGAGGACACGAAAGGTCAGAGCTCGACATC,3.58
18,ACTAGTTGGTCAGCTGAGGTCGCACACAATTCGG,2.2
19,AGAGACAGGTGATGAAGGTAACTCAGGCTATCAT,0.424
20,CCTTACGGGTCACTGGCAGGTTATAGCATTTGGA,3.81
